Test results: the supplement of paper PMC6555819

What was measured:
Experiment in all cases: PBM binding z-score (relative to random genomic background probes); higher = stronger binding; sequences stand for … in GC…GCGATTGACAGCGTAGAATGAAGG
[1] = system: FXR:RXRa (NR concentration 270 nM, RXRa partner concentration 90 nM)
Outline: (§1)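 Antibodies against each partner of ligand-free nuclear receptor dimers (one per run) detected binding on custom Agilent 4×180K protein-binding microarrays after 1 h incubation. The double-stranded probes had 34-nt variable regions carrying direct-repeat seeds, single-nucleotide variants, half-site ablations and random human genomic background sequences. Binding z-scores, from regression-normalized fluorescence, use the random background probes as reference.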

[2] = system: LXRa:RXRa (NR concentration 270 nM, RXRa partner concentration 90 nM)
Outline: as §1

[3] = system: LXRa homodimer (NR concentration 270 nM)
Outline: as §1

[4] = system: LXRb:RXRa (NR concentration 270 nM, RXRa partner concentration 90 nM)
Outline: as §1

[5] = system: LXRb homodimer (NR concentration 270 nM)
Outline: as §1

[6] = system: PPARa:RXRa (NR concentration 270 nM, RXRa partner concentration 90 nM)
Outline: as §1

[7] = system: PPARg:RXRa (NR concentration 180 nM, RXRa partner concentration 90 nM)
Outline: as §1

[8] = system: PPARg:RXRa 270nM:90nM, anti-RXR (NR concentration 270 nM, RXRa partner concentration 90 nM)
Outline: as §1

[9] = system: PPARg:RXRa 30nM:10nM, anti-RXR (NR concentration 30 nM, RXRa partner concentration 10 nM)
Outline: as §1

[10] = system: PPARg:RXRa 90nM:30nM, anti-RXR (NR concentration 90 nM, RXRa partner concentration 30 nM)
Outline: as §1

[11] = system: PPARg:RXRa DBDmut IVT, anti-RXR (DBD mutation: RXRa K156A/R161A, NR concentration 270 nM, RXRa partner concentration 90 nM)
Outline: as §1

[12] = system: PPARg:RXRa IVT, anti-PPARg (NR concentration 270 nM, RXRa partner concentration 90 nM)
Outline: as §1

[13] = system: PPARg DBDmut IVT, anti-PPARg (DBD mutation: PPARg1 K132A/R137A, NR concentration 270 nM)
Outline: as §1

[14] = system: PPARg homodimer (NR concentration 180 nM)
Outline: as §1

[15] = system: PXR:RXRa (NR concentration 270 nM, RXRa partner concentration 90 nM)
Outline: as §1

[16] = system: PXR homodimer (NR concentration 270 nM)
Outline: as §1

[17] = system: RARa:RXR (NR concentration 270 nM, RXRa partner concentration 90 nM)
Outline: as §1

[18] = system: RARa homodimer (NR concentration 270 nM)
Outline: as §1

[19] = system: RARb:RXRa (NR concentration 270 nM, RXRa partner concentration 90 nM)
Outline: as §1

Sequence	PBM binding z-score [1]	PBM binding z-score [2]	PBM binding z-score [3]	PBM binding z-score [4]	PBM binding z-score [5]	PBM binding z-score [6]	PBM binding z-score [7]	PBM binding z-score [8]	PBM binding z-score [9]	PBM binding z-score [10]	PBM binding z-score [11]	PBM binding z-score [12]	PBM binding z-score [13]	PBM binding z-score [14]	PBM binding z-score [15]	PBM binding z-score [16]	PBM binding z-score [17]	PBM binding z-score [18]	PBM binding z-score [19]
CGAACCAGGTCAAAGGACAGTGAAAGGCGACGTA	5.18	3.73	0.284	2.63	-0.254	5.27	7.61	7.03	4.9	6.76	4.57	5.82	0.805	1.1	2.07	0.537	2.82	0.116	3.86
CGAACTAGGTCAACAGGACAGTGAAGAGGTTGGA	3.71	2.37	0.16	1.55	-0.34	4.7	7.52	6.53	4.22	6.18	8.18	8.23	0.713	1.93	1.28	0.261	2.27	0.467	4.23
CGAACTAGGGCACCAGGACAGTGAAGAGGTTGGA	-0.211	-0.347	-0.377	-0.672	-1.24	2.31	4.04	3.54	1.13	2.7	7.2	6.94	-0.192	0.184	-0.709	-0.309	-0.404	-1.02	1.42
CGAACTAGGTCAAAGGACGGTGAAAGGCGACGTA	4.04	2.51	-0.304	1.41	-0.584	5.34	9.5	8	7.43	8.82	7.71	8.31	2.26	1.81	0.75	-0.279	2.05	0.114	3.76
ATATGTAGGTTAGGGTCATACAGAAAGTAGGGAA	4.95	4.24	0.95	4.42	1.32	5.66	8.3	6.82	4.46	6.69	6.63	6.88	2.42	2.62	4.21	1.46	5.03	1.3	3.53
CGAACTAGGTCACCAGGACAGTGAGGAGGTTGGA	3.89	2.25	0.127	1.33	-0.378	4.93	7.97	6.87	4.45	6.61	8.37	8.24	-0.39	1.56	0.988	-0.539	1.93	0.16	4.16
CGAACTAGGTCACCAGGACAGTGAAGAGGTTGGA	3.86	2.39	-0.071	1.65	-0.543	5.04	8.82	7	4.54	6.65	8.47	8.79	4.55	2.24	1.37	0.0754	2.76	0.232	4.14
